Assay outcomes as filed in PubChem BioAssay.
Rows were chosen to be rich in hits. Some 11% of all compounds tested hit in one or more screens of this group.
AmpC detergent: qHTS Inhibitors of AmpC Beta-Lactamase (assay with detergent); 0.041% of 370,000 active; P00811; Potency, µM (titrated, usually from 114 µM), for the others: top-dose activity change, negative = inhibition, most hits filed as inhibitors; AmpC hydrolysis of nitrocefin, absorbance 480 nm, 0.01% Triton;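 note: 0% = no-compound wells and -100% = no-enzyme wells; nearly all actives have a fitted effect of over 25% in size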
Target sequence (P00811 whole entry, looked up): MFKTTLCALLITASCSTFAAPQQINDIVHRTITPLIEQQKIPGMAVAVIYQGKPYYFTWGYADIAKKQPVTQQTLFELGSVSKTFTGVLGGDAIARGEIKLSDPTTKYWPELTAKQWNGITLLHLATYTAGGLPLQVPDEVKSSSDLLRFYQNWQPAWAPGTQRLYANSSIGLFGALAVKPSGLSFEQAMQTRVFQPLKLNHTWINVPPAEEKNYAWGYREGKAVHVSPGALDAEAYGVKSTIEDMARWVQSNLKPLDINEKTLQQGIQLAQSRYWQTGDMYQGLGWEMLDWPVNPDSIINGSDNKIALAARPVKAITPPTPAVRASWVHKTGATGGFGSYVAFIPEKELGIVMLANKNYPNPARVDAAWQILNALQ
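20 mM phosphate pH 7.0 + 0.01% (detergent screen) or 0.0001% Triton X-100; 5.3 nM AmpC reagent; cpd preinc 15 min RT; nitrocefin (800 uM stock) to start; A480 q20 s × 4 min; Activity was normalised to no-enzyme and no-compound control wells.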
AMA1-RON2 inh: qHTS for Inhibitors of AMA1-RON; Towards Development of Antimalarial Drug Lead: Primary Screen | Plasmodium falciparum AMA1 (3D7) - RON2 peptide interaction | AlphaScreen AMA1-biotinylated RON2 peptide binding | Potency, µM (titrated, usually from 58.2 µM), for the others: top-dose activity change, negative = inhibition, hits mostly inhibitors | 0.2% of 360,000 active;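 note: 0% = vehicle wells and -100% = peptide control; nearly all actives have a fitted effect of over 45% in size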
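AMA1 (3D7) with his tag at 25 nM final met compounds first, then biotinylated RON2 peptide at 25 nM; detection used donor plus acceptor beads, 10 µg/mL apiece, read by AlphaScreen after 30 min at room temperature.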
Pf growth 96h: Primary qHTS for delayed death inhibitors of the malarial parasite plastid, 96 hour incubation; P. falciparum luciferase reporter growth, 96 h; Potency, µM (series often up to 28.7 µM), without a hit: at the highest dose activity change, negative = inhibition, actives largely listed as inhibitors; 6.9% of 320,000 active; AID 504834, 2011
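Parasite growth measured via integrated firefly luciferase reporter in P. falciparum. Infected erythrocytes at 2% hematocrit, 0.05% parasitemia final were treated 96 hours at 37 C under 5% CO2, and luminescence was read.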
Pf growth 48h: Primary qHTS for delayed death inhibitors of the malarial parasite plastid, 48 hour incubation | P. falciparum luciferase growth in erythrocytes, 48 h | 5.9% of 310,000 active | Potency, µM (highest dose often 28.7 µM), inactives show top-dose activity change, negative = inhibition, actives largely listed as inhibitors
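A one-generation exposure of luciferase-tagged malaria parasites in RPMI 1640/Albumax erythrocyte culture, 37 C and 5% CO2. Inhibition is inferred from decreased luminescence after adding detection reagent.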
HCV inh: qHTS Assay for Inhibitors of Hepatitis C Virus (HCV). AID 651820, 2012. Huh7.5.1 HCVcc-Cre infection, luciferase reporter, 44 h. Potency, µM (doses to about 41.8 µM), without a hit: at the highest dose activity change, negative = inhibition, most hits filed as inhibitors. 3.4% of 340,000 active
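Luciferase read-out (15 sec integration) after a 15 min room-temperature substrate step quantifies HCVcc-Cre infection. Cells, 1,000 per well, had compound added 4 h post-plating, then virus at ~0.5 moi, and were cultured 44 h.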
AmpC no deterg: qHTS Inhibitors of AmpC Beta-Lactamase (assay without detergent); P00811; AmpC nitrocefin hydrolysis, absorbance 480 nm, 0.0001% Triton; Potency, µM (titrated, usually from 57.1 µM), for inactives: at the highest dose activity change, negative = inhibition, usual class: inhibitors; 0.52% of 330,000 active; AID 485341, 2010;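 note: plate controls were no compound for no effect and no enzyme for full effect; nearly all actives have a fitted effect of over 20% in size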
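AmpC (5.3 nM in the dispensed reagent) in 20 mM phosphate pH 7.0 with 0.01% (detergent screen) or 0.0001% Triton X-100 was preincubated with compounds for 15 min at room temperature. Nitrocefin was then added from an 800 uM solution, and hydrolysis was followed at 480 nm.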
* marks the source's active call; other numbers are inactive results; ? = inconclusive; / = no result given; [ ] = remark or other dose. Calls come from the whole dose curve; as a rule, active = well fitted curve in the direction sought with a large enough effect; inconclusive = small, poorly fitted or top-dose-only effect, or another doubt; inactive = no such curve, though single readings can be large; an effect the other way counts as inactive or inconclusive. Unless noted, % is set by controls: 0 for no effect and ±100 for the full control effect; potency is the fitted concentration of half-maximal effect.

SMILES | AmpC detergent | AMA1-RON2 inh | Pf growth 96h | Pf growth 48h | HCV inh | AmpC no deterg
CCOC(=O)c1c(NC(=O)CSc2ncccn2)sc2c1CC(C)(C)NC2(C)C | -10.4% | 15.7% | 9.28µM* | 14.7µM* | -18.4% | 11.7%
O=C(NCc1cccc(Cl)c1)c1cc2c(s1)-c1ccccc1SC2 | -2.8% | / | / | / | / | /
COc1ccc(C(=O)c2oc3ccccc3c2NC(=O)COc2ccccc2)cc1 | 14.2% | / | / | / | / | /
CCOc1ccc(-n2nc3ccc(NC(=O)COc4ccccc4C)cc3n2)cc1 | -0.9% | / | / | / | / | /
CCn1ccnc1CN1CCN(CCC(C)C)C(CCO)C1 (centres undefined) | 7.6% | 37.1% | 11.7µM* | 3.7% | 7.3% | -14.8%
N#C/C(=C\c1ccc(Cl)cc1)c1nc(-c2cc3c(ccc4ccccc43)oc2=O)cs1 | 15.5% | / | / | / | / | /
COc1ccccc1NS(=O)(=O)c1cc([N+](=O)[O-])ccc1N/N=C/c1c[nH]c2ccccc12 | -2.7% | -17.1% | / | ? | 15.8µM* | -19.4%
COc1ccc(CCNC(c2ccc(F)cc2)c2nnc(-c3ccccc3Cl)o2)cc1OC (centres undefined) | 11.9% | / | / | / | / | /
N#Cc1nc(Cc2cccc3ccccc23)oc1NCCN1CCCCC1 | -9.0% | -9.2% | / | ? | 11.2µM* | 41.2%
Cc1ccc2sc(-c3ccc(NC(=O)CCN4C(=O)c5ccccc5C4=O)cc3)nc2c1 | -13.4% | / | 9.28µM* | 136.8% | 0.7% | -19.5%
Cc1ccc(S(=O)(=O)Nc2ccc(-c3ccc(N4CCCCCC4)nn3)cc2)cc1C | 1.8% | / | / | / | / | /
CC(=O)[C@@H]1[C@@H](C(=O)c2ccccc2)[C@]2(C(=O)Nc3ccccc32)[C@H]2C=Cc3cc(F)ccc3N12 | ? | -9.5%[2.32 µM] | ? | -13.9% | 1.3% | 25.4%
CC1CCN(CCCCOc2cccc(Br)c2)CC1 | -2.1% | ? | 2.62µM* | ? | ? | 12.7%
CCOC(=O)c1c(NC(=O)C2c3ccccc3Oc3ccccc32)sc(C)c1CC | 18.3% | / | / | / | / | /
CCOc1ccc(NC(=O)CN2CCCC2c2cccs2)cc1S(=O)(=O)N1CCCCC1 (centres undefined) | -6.4% | -25.7% | ? | 11.7µM* | ? | 14.3%
N#CCCN(CCC#N)S(=O)(=O)c1ccc(C(=O)Nc2nc(-c3ccccc3)c(C(=O)c3ccccc3)s2)cc1 | -12.2% | -6.3% | 5.8% | -1.1% | 3.5% | -10.7%
Cc1cc2nc(-c3ccc(SCC(=O)Nc4ccc5c(c4)OCCO5)nc3)[nH]c2cc1C | 10.9% | 1.3% | 2.94µM* | ? | -18.9% | -22.1%
CCN(CC)S(=O)(=O)c1ccc(C(=O)Nc2cc(C)cc(C)c2)cc1 | 2.5% | 3.6% | ? | ? | -30.0% | -7.8%
Cc1cc(C)cc(NC(=O)N2CCN(C/C=C/c3ccccc3)CC2)c1 | -1.5% | 10.0% | 2.94µM* | -7.9% | -14.9% | 1.5%[2.29 µM]
O=C(O)c1ccc(S(=O)(=O)N(Cc2ccccc2)Cc2ccccc2)cc1 | -0.2% | -8.2% | 41.6% | 11.2% | 10.1% | -17.0%
CC(C)(C)c1ccc(S(=O)(=O)/N=C2\C=C(NS(=O)(=O)c3ccccc3)C(=O)c3ccccc32)cc1 | -6.8% | -20.3% | 3.4% | -8.5% | -19.2% | -42.7%
CC(=O)N1CCN(c2ccccc2NC(=O)COc2ccc(Cl)cc2Cl)CC1 | -19.7% | -4.8% | / | 10.4µM* | ? | 131.4%
COCCNC(=O)CN(C(=O)Cn1nnc2ccccc21)c1ccc(F)c(Cl)c1 | -13.8% | 43.6% | 10.4µM* | 17.5% | 14.5% | -14.1%
CCCCN(CC)CCCNC(=O)Nc1sc2nc3n(c(=O)c2c1C)CCC(C)CC3 (centres undefined) | 19.7% | / | / | / | / | /
CCC(C)n1c(SCc2ccc([N+](=O)[O-])cc2)nc2ccsc2c1=O (centres undefined) | -12.9% | ? | -11.1% | ? | 10µM* | -25.6%
SMILES | AmpC detergent | AMA1-RON2 inh | Pf growth 96h | Pf growth 48h | HCV inh | AmpC no deterg
CCCNC(=O)C1CCC(Cn2c(=O)c3sccc3n(CC(=O)Nc3ccccc3C)c2=O)CC1 (centres undefined) | 5.5% | / | / | / | / | /
CC(=O)N1c2ccccc2C(=O)C1N1CCN(c2cc(Cl)ccc2C)CC1 (centres undefined) | -0.1% | / | / | / | / | /
COc1ccc(NC(=S)N(CCc2c(C)[nH]c3ccccc23)Cc2cccnc2)cc1 | ? | -5.7% | ? | ? | 4.7%[8.37 µM] | -40.0%
CCCCOC(=O)c1ccc(Nc2ncnc3c2cnn3-c2cccc(C)c2)cc1 | -5.4% | / | / | / | / | /
O=C(C1COc2ccccc2O1)N1CCN(Cc2ccccc2)CC1 (centres undefined) | -17.8% | 6.2% | 8.28µM* | 29.5% | 6.8% | 39.3%
Cc1ccc2cc(C(c3nnnn3CC3CCCO3)N3CCc4ccccc4C3)c(=O)[nH]c2c1 (centres undefined) | -5.9% | -7.7% | 150.6% | ? | -16.3% | -9.6%
COc1cc2c(cc1NC(=O)CSc1nnnn1-c1ccccc1)oc1ccccc12 | -9.5% | -7.2% | ? | 3.6% | -6.1% | -14.9%
O=C(NCc1ccccc1Cl)c1cc2cccc3c2n1CCS3 | -7.1% | / | / | / | / | /
CCOc1ccc(C2C=C(c3ccc(C)cc3)Nc3nnnn32)cc1 (centres undefined) | -9.0% | 15.8% | 13.1µM* | 8.28µM* | -11.7% | -20.0%
COCC(C)n1c(C)cc(C(=O)CSc2nc3ccccc3c(=O)[nH]2)c1C (centres undefined) | ? | 11.6% | ? | ? | ? | -20.6%
COc1ccc(N(C(=O)Cc2cccs2)C(C(=O)NC2CCCC2)c2ccncc2)cc1OC (centres undefined) | -1.3% | -1.4% | ? | -14.1% | 18.4% | 20.4%
CC1Cn2c(nnc2-c2cc3ccccc3cc2O)S1 (centres undefined) | 1.9% | 8.2% | / | 1.65µM* | ? | -10.9%
CC(C)Oc1ccc(CNC(=O)c2ccc3c(c2)N(C)C(=O)C2CCCCN32)cc1 (centres undefined) | 2.3% | / | / | / | / | /
COc1ccc(-c2nc(CN3CCC(C(=O)NCc4ccc(F)cc4)CC3)c(C)o2)cc1OC | -12.8% | / | / | / | / | /
Cc1[nH]c2ccc(C(=O)NCCc3ccccc3Cl)cc2c1C | 3.6% | / | / | / | / | /
CC(C)c1ccc(OCc2cc(=O)n3c4c(sc3n2)CCCC4)cc1 | 0.4% | / | / | / | / | /
COc1ccc(Cc2nnc(NC(=O)c3ccccc3C)s2)cc1 | -8.4% | 12.9% | 2.08µM* | 33.9% | -2.1% | -5.3%
Cc1cccc(N2CCN(C(=O)CCc3nnc4n(CC(C)C)c(=O)c5ccccc5n34)CC2)c1C | -6.3% | / | / | / | / | /
Cc1ccc2c(c1)/C(=C/c1ccco1)C(=O)N2 | -11.1% | -25.7% | ? | 38.7% | 11.2µM* | -27.0%
CC(C)(C)c1csc(NC(=O)Cn2cnc3ccccc3c2=O)n1 | ? | 0.4% | -12.6% | -11.4% | 14.1µM* | -29.2%
